The record followed here is PubChem BioAssay (EPA / NIEHS).

Molecules are shown by their SMILES. Active and inactive are the calls of the source. How the source made its calls: active means hit-call score of the fitted dose curve at least 0.9, where 1 is the maximum; inactive means score below 0.9.

Common to all, as to conditions: mRNA level, 48 h; actives raise or lower the signal
Read-out in experiment [1]: Tumor necrosis factor receptor superfamily member 6 (Homo sapiens) (UniProt P25445)
Nature of the experiment: LTEA_HepaRG_FAS: Life Technologies and Expression Analysis (LTEA) Assay for Fas cell surface death receptor (FAS) using HepaRG (AID 2283447). Summed up: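 Differentiated human HepaRG cells, pre-cultured 48 h, were exposed in duplicate for 48 h to 8-point half-log concentrations (top 100 uM, 0.5% DMSO) in serum-free induction medium; FAS mRNA measured by qRT-PCR, normalized to ACTB/GAPDH/POLR2A, bidirectional fit versus DMSO.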

Read-out in experiment [2]: Fatty acid synthase (Homo sapiens) (UniProt P49327)
Nature of the experiment: LTEA_HepaRG_FASN: Life Technologies and Expression Analysis (LTEA) Assay for Fatty Acid Synthase (FASN) using HepaRG (AID 2283448). The gist of the method: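 Transcript-level assay: HepaRG liver cells are treated for 48 h across an eight-point range topping at 100 uM, and FASN mRNA, normalized to three housekeeping genes, is compared with DMSO controls in both directions.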

Read-out in experiment [3]: Cyclin D2 (CCND2), CCND2 (gene 894)
Nature of the experiment: LTEA_HepaRG_CCND2: Life Technologies and Expression Analysis (LTEA) Assay for Cyclin D2 (CCND2) using HepaRG (AID 2283449).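 Further: CCND2 transcript measured by TaqMan qRT-PCR and normalised to three housekeeping genes.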 Summed up: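 Differentiated human HepaRG cells were exposed for 48 h in serum-free induction medium to eight half-log concentrations topping at 100 uM (0.5% DMSO vehicle). CCND2 mRNA was quantified by TaqMan qRT-PCR, normalised to ACTB, GAPDH and POLR2A, and fitted bidirectionally against DMSO.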

Read-out in experiment [4]: Cyclin Dependent Kinase Inhibitor 1A (CDKN1A), CDKN1A (gene 1026)
Nature of the experiment: LTEA_HepaRG_CDKN1A: Life Technologies and Expression Analysis (LTEA) Assay for Cyclin Dependent Kinase Inhibitor 1A (CDKN1A) using HepaRG (AID 2283450). Summed up:
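HepaRG, 48 h dosing, 8-pt half-log series from 100 uM top, 0.5% DMSO vehicle, duplicates. Readout: TaqMan qRT-PCR of CDKN1A transcript, housekeeping-normalized (ACTB, GAPDH, POLR2A). Up/down curve fit relative to DMSO.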

Read-out in experiment [5]: Cyclin D1 (CCND1), CCND1 (gene 595)
Nature of the experiment: LTEA_HepaRG_CCND1: Life Technologies and Expression Analysis (LTEA) Assay for Cyclin D1 (CCND1) using HepaRG (AID 2283451).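 On AC50: TaqMan qRT-PCR transcript level normalised to ACTB GAPDH and POLR2A housekeeping genes.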 Summed up:
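qRT-PCR (Fluidigm 96.96 array) read-out of transcript level, housekeeping-normalized (ACTB/GAPDH/POLR2A). HepaRG cells, 48 h chemical exposure, 8-point half-log series from 100 uM, 0.5% DMSO vehicle; gain or loss relative to DMSO baseline.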

Read-out in experiment [6]: catalase (CAT), CAT (gene 847)
Put plainly: LTEA_HepaRG_CAT: Life Technologies and Expression Analysis (LTEA) Assay for catalase (CAT) using HepaRG (AID 2283452). The gist of the method: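 Differentiated HepaRG cells in serum-free induction medium were dosed 48 h in duplicate, eight half-log concentrations from 100 uM in 0.5% DMSO. Transcript measured by TaqMan qRT-PCR, normalised to ACTB/GAPDH/POLR2A, fitted bidirectionally against DMSO.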

Read-out in experiment [7]: flavin-containing dimethylaniline monooxygenases 3 (FMO3), FMO3 (gene 2328)
Nature of the experiment: LTEA_HepaRG_FMO3: Life Technologies and Expression Analysis (LTEA) Assay for flavin-containing dimethylaniline monooxygenases 3 (FMO3) using HepaRG (AID 2283453). Summed up:
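HepaRG, 48 h exposure, 8-pt half-log series from 100 uM, 0.5% DMSO vehicle, duplicates; FMO3 transcript by Fluidigm TaqMan qRT-PCR, housekeeping-normalized; gain/loss fit vs DMSO.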

Read-out in experiment [8]: Cytochrome P450 (CYP1A1), CYP1A1 (gene 1543)
Nature of the experiment: LTEA_HepaRG_CYP1A1: Life Technologies and Expression Analysis (LTEA) Assay for Cytochrome P450 (CYP1A1) using HepaRG (AID 2283454). The gist of the method:
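qRT-PCR read-out: CYP1A1 transcript normalized to three housekeeping genes, fitted bidirectionally against 0.5% DMSO vehicle baseline. Human HepaRG cells, 48 h chemical exposure, 8-point half-log series topping at 100 uM.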

Read-out in experiment [9]: CFLAR gene, CFLAR (gene 8837)
Nature of the experiment: LTEA_HepaRG_CFLAR: Life Technologies and Expression Analysis (LTEA) Assay for CFLAR gene using HepaRG (AID 2283455). The gist of the method: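 HepaRG cells were plated for 48 h, switched to serum-free induction medium, then exposed in duplicate for 48 h to 8 concentrations (top 100 uM, half-log steps, 0.5% DMSO). CFLAR mRNA was measured by qRT-PCR, normalized to ACTB, GAPDH and POLR2A.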

Read-out in experiment [10]: Forkhead box O1 (FOXO1), FOXO1 (gene 2308)
Nature of the experiment: LTEA_HepaRG_FOXO1: Life Technologies and Expression Analysis (LTEA) Assay for Forkhead box O1 (FOXO1) using HepaRG (AID 2283456). Summed up: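 Differentiated human HepaRG cells in serum-free induction medium were exposed in duplicate for 48 h to eight half-log concentrations (top 100 uM, 0.5% DMSO). FOXO1 mRNA was measured by TaqMan qRT-PCR, normalised to ACTB, GAPDH and POLR2A, and fitted bidirectionally against DMSO.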

Read-out in experiment [11]: growth arrest and DNA damage 45 (GADD45A), GADD45A (gene 1647)
Put plainly: LTEA_HepaRG_GADD45A: Life Technologies and Expression Analysis (LTEA) Assay for growth arrest and DNA damage 45 (GADD45A) using HepaRG (AID 2283458). Summed up: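 Human HepaRG liver cells are treated in duplicate for 48 h with chemicals in 0.5% DMSO, highest concentration 100 uM. Expression is read by qRT-PCR and analyzed in both directions against vehicle.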

Read-out in experiment [12]: Forkhead box O3 (FOXO3), FOXO3 (gene 2309)
Nature of the experiment: LTEA_HepaRG_FOXO3: Life Technologies and Expression Analysis (LTEA) Assay for Forkhead box O3 (FOXO3) using HepaRG (AID 2283459). Summed up:
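Differentiated human HepaRG cells in serum-free induction medium were exposed in duplicate for 48 h to eight half-log concentrations up to 100 uM in 0.5% DMSO. FOXO3 mRNA was quantified by qRT-PCR, normalized to ACTB, GAPDH and POLR2A, with bidirectional fitting versus DMSO.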

Read-out in experiment [13]: ABC Transporter (ABCB1), ABCB1 (gene 5243)
Nature of the experiment: LTEA_HepaRG_ABCB1: Life Technologies and Expression Analysis (LTEA) Assay for ABC Transporter (ABCB1) using HepaRG (AID 2283460). The gist of the method:
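Differentiated human HepaRG cells, plated 48 h then switched to serum-free induction medium, were exposed in duplicate to eight half-log concentrations up to 100 uM in 0.5% DMSO for 48 h. ABCB1 mRNA was measured by TaqMan qRT-PCR, normalized to ACTB/GAPDH/POLR2A.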

Read-out in experiment [14]: growth arrest and DNA damage 45 (GADD45B), GADD45B (gene 4616)
Nature of the experiment: LTEA_HepaRG_GADD45B: Life Technologies and Expression Analysis (LTEA) Assay for growth arrest and DNA damage 45 (GADD45B) using HepaRG (AID 2283461). The gist of the method: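 qRT-PCR read-out (Fluidigm TaqMan, housekeeping-normalized) of mRNA change in human HepaRG cells after 48 h chemical exposure; 8-point curve, top 100 uM, half-log steps, 0.5% DMSO vehicle; gain or loss fitted relative to DMSO baseline.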

Read-out in experiment [15]: ABC Transporter (ABCC3), ABCC3 (gene 8714)
Nature of the experiment: LTEA_HepaRG_ABCC3: Life Technologies and Expression Analysis (LTEA) Assay for ABC Transporter (ABCC3) using HepaRG (AID 2283462). The gist of the method: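 qRT-PCR read-out of ABCC3 transcript, normalized to three housekeeping genes (ACTB, GAPDH, POLR2A), after 48 h chemical exposure of human HepaRG cells. Eight half-log concentrations, highest 100 uM, in 0.5% DMSO; gain or loss fitted relative to DMSO baseline.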

Read-out in experiment [16]: ABC Transporter (ABCB11), ABCB11 (gene 8647)
Put plainly: LTEA_HepaRG_ABCB11: Life Technologies and Expression Analysis (LTEA) Assay for ABC Transporter (ABCB11) using HepaRG (AID 2283463). Summed up:
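Differentiated human HepaRG cells were exposed for 48 h in serum-free induction medium to eight half-log concentrations up to 100 uM in 0.5% DMSO. ABCB11 mRNA was quantified by qRT-PCR, normalized to ACTB, GAPDH and POLR2A, and fitted bidirectionally versus DMSO.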

Read-out in experiment [17]: Broad substrate specificity ATP-binding cassette transporter ABCG2 (Homo sapiens) (UniProt Q9UNQ0)
Nature of the experiment: LTEA_HepaRG_ABCG2: Life Technologies and Expression Analysis (LTEA) Assay for ABC Transporter (ABCG2) using HepaRG (AID 2283465). Summed up:
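Differentiated HepaRG cells in serum-free induction medium were exposed for 48 h, in duplicate, to eight half-log concentrations up to 100 uM in 0.5% DMSO. ABCG2 mRNA was measured by TaqMan qRT-PCR, normalized to ACTB, GAPDH and POLR2A, and fitted bidirectionally versus DMSO.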

Read-out in experiment [18]: ATP-citrate lyase (ACLY), ACLY (gene 47)
Put plainly: LTEA_HepaRG_ACLY: Life Technologies and Expression Analysis (LTEA) Assay for ATP-citrate lyase (ACLY) using HepaRG (AID 2283466). The gist of the method:
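Differentiated human HepaRG cells in serum-free induction medium exposed 48 h, in duplicate, to eight half-log concentrations from 100 uM top in 0.5% DMSO; ACLY mRNA measured by qRT-PCR, normalized to ACTB, GAPDH, POLR2A, fitted bidirectionally versus DMSO.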

Read-out in experiment [19]: ABC Transporter (ABCC2), ABCC2 (gene 1244)
Put plainly: LTEA_HepaRG_ABCC2: Life Technologies and Expression Analysis (LTEA) Assay for ABC Transporter (ABCC2) using HepaRG (AID 2283464). Summed up: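 qRT-PCR (TaqMan, Fluidigm array) read-out of ABCC2 mRNA, normalized to three housekeeping genes. Differentiated HepaRG cells were treated 48 h in serum-free induction medium with 8-point half-log series from 100 uM in 0.5% DMSO; curves fitted bidirectionally relative to DMSO.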

Sequence of Fatty acid synthase (Homo sapiens) (P49327 whole entry, looked up): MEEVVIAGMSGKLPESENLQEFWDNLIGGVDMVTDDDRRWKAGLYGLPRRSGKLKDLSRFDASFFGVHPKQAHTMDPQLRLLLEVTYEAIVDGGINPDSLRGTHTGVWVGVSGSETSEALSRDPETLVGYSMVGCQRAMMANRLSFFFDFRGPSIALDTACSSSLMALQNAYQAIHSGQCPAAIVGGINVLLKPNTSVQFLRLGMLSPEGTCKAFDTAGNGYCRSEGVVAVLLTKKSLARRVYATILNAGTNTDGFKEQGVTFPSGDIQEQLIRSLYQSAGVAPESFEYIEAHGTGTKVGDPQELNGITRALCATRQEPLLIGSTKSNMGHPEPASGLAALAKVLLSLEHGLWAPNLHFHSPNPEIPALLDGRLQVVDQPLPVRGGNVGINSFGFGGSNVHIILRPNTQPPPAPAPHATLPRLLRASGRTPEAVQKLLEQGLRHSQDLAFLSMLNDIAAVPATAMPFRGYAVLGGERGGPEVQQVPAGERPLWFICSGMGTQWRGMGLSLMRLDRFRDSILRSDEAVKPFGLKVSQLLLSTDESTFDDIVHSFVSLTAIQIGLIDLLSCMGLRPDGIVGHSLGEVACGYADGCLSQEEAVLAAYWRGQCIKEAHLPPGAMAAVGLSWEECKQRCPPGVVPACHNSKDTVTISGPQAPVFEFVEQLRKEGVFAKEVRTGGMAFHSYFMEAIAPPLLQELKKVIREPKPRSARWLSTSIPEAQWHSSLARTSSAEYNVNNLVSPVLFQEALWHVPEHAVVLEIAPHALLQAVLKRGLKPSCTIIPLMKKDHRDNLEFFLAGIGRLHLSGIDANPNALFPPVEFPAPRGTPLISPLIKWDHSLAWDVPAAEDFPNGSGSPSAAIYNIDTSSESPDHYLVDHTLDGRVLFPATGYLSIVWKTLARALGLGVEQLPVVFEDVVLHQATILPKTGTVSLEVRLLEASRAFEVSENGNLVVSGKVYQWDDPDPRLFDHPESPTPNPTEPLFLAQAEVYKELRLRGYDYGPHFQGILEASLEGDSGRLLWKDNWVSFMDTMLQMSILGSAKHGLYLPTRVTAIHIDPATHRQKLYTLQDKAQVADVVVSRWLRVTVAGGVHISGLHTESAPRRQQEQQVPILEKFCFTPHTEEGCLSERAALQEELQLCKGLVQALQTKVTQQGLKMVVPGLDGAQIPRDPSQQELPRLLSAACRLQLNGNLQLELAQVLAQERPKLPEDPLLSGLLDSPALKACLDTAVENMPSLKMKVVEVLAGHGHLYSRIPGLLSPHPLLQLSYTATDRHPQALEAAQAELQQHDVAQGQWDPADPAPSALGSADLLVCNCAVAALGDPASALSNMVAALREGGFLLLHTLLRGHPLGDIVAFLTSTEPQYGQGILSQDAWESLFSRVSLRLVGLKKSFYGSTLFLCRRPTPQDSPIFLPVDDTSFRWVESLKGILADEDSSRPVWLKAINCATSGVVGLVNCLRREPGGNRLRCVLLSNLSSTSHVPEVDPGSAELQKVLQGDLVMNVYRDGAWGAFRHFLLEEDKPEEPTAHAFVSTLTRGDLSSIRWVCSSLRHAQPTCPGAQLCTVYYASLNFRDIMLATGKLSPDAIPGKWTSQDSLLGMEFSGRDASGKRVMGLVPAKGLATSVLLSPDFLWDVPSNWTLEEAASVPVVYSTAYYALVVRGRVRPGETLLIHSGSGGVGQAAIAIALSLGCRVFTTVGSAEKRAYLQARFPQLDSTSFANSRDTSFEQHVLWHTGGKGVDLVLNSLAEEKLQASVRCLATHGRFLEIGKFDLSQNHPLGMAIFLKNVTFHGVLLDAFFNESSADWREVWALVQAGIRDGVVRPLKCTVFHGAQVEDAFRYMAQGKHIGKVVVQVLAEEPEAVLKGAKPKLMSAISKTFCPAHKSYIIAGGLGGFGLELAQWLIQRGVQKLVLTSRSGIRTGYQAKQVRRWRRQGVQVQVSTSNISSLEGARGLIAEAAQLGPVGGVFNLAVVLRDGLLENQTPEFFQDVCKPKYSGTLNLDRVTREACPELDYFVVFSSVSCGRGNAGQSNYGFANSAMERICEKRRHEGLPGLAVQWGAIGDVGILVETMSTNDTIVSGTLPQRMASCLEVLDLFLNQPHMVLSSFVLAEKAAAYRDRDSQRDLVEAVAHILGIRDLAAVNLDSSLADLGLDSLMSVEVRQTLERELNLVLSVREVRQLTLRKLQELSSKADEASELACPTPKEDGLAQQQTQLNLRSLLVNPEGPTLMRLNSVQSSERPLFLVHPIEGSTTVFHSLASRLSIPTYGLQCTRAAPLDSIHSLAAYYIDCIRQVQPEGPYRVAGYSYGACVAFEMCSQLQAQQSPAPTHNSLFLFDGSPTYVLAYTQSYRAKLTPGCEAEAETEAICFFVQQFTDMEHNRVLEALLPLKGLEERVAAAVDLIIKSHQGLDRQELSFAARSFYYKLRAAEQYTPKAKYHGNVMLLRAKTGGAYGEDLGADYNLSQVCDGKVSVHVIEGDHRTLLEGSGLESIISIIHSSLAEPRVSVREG
Sequence of Broad substrate specificity ATP-binding cassette transporter ABCG2 (Homo sapiens) (Q9UNQ0 whole entry, looked up): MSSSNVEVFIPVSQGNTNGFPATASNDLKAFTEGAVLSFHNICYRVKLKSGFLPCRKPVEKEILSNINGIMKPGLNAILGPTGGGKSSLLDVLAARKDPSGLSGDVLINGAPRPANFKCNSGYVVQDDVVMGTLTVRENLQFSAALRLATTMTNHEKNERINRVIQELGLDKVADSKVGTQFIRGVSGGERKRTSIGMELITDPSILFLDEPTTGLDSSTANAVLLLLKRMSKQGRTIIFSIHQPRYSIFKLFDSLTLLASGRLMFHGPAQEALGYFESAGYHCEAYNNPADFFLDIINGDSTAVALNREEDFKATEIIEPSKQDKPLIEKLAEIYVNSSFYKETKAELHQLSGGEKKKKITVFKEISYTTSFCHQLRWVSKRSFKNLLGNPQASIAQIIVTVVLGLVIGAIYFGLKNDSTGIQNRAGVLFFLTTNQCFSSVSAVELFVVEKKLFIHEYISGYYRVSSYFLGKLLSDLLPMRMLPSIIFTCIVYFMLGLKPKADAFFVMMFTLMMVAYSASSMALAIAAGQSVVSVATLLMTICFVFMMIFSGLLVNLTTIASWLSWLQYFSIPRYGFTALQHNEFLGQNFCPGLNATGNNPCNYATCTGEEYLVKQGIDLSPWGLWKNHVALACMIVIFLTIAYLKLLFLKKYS

One may read the AC50 as the concentration at which the activity in the assay is half-maximal. Take `Cc1cc(=O)[nH]c(=S)[nH]1`: the call in experiment [1], in [2], in experiment [3], in [4], in [5] and in experiment [6] was inactive. Further, the compound was called inactive in experiment [7], in experiment [9], in experiment [10], in experiment [11], in [12] and in experiment [13]. Also, the compound was called inactive in [14], in experiment [15], in experiment [16], in experiment [17] and in experiment [18]. In addition, the concentration at half-maximal activity (AC50) in experiment [8] is 50 µM (active).
Take `Cc1ccc(Cl)cc1`: the compound was classed as inactive in [1], in experiment [2], in experiment [3], in experiment [4], in experiment [5] and in experiment [6]. Besides, the compound was classed as inactive in experiment [7], in experiment [8], in experiment [9], in [10], in [11] and in [12]. The result in experiment [13], in experiment [14], in experiment [15], in experiment [17] and in experiment [18] was inactive.
As for `CCCc1cc(=O)[nH]c(=S)[nH]1`, the outcome in [1], in experiment [2], in experiment [3], in experiment [4], in experiment [5] and in experiment [6] was inactive. Also, the result in experiment [7], in experiment [10], in experiment [11], in [12], in experiment [13] and in experiment [14] was inactive. In addition, the outcome in experiment [15], in experiment [16], in experiment [17] and in experiment [18] was inactive. In [8], the AC50 is 50 µM (active).
On to `CCCCC(CC)COC(=O)CC(C(=O)OCC(CC)CCCC)S(=O)(=O)O` (stereo unspecified), for which the AC50 is 83.5 µM (active) in experiment [1]; 80.5 µM (active) in experiment [2]; 85.3 µM (active) in experiment [5]; 86.6 µM (active) in experiment [6]; 77.4 µM (active) in experiment [7]; 10.3 µM (active) in [8]. Further, the AC50 in [9] was 81.7 µM (active); in experiment [10] it was 80.8 µM (active); in experiment [11], 93.9 µM (active); in experiment [12], 79.8 µM (active); in experiment [13] it was 89.9 µM (active); in [14], 82.2 µM (active). The AC50 was 89.2 µM (active) in [19] and 90.7 µM (active) in [18]. In addition, the call in experiment [3], in experiment [4], in experiment [15], in experiment [16] and in experiment [17] was inactive.
